Source: PubChem BioAssay (NCI)
About 83,000 compounds went through this panel and 20% of them were active in at least one assay; those are over-represented in the sample as a whole.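 Single-dose data. Exposure time 48 hours. Values below 10 considered active.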 A number with no mark means an inactive call. Active and inactive are the calls of the source.

Each compound was assayed on HL-60(TB) leukemia (assay: NCI-60 one-dose screen, 48 h (100 = growth as untreated, 0 = no growth, -100 = all killed)). Conditions: 10 µM unless noted.

Compound	growth
Cn1ncc2c(N)nc(Oc3ccccc3-c3ccccc3)nc21	-18.4% (active)
CCOC(=O)c1c(CSc2ccccc2)n(C)c2cc(CN(C)C)c(O)c(CN(C)C)c12	52.2%
COc1ccc2nc(Nc3cccc(NC(=O)c4ccc(CN5CCN(C)CC5)c(C(F)(F)F)c4)c3)ccc2c1	-47.8% (active)
COc1ccc(/C=N/NC(=O)Cn2nc(Cc3ccc(OC)cc3)c3onc(C)c3c2=O)cc1	27.6%
CN(C)c1nc(NCCNS(=O)(=O)c2ccc(C3=Nc4c(N)nc(N)nc4NC(c4ccc(C(F)(F)F)cc4)C3)cc2)nc(N2CCOCC2)n1 (configuration not stated)	6.05% (active)
O=C(/C=C/c1cccc(OCc2ccc(F)cc2)c1)c1nc2ccccc2[nH]1	8% (active)
COc1cc(/C=C/C(=O)c2cnn(-c3cc(=O)[nH]c4ccc(Br)cc34)c2C)cc(OC)c1OC	-19.6% (active)
Cc1nc2c(cnn2-c2ccccc2)c(=O)n1-c1ccc(NC(=O)c2ccc(F)cc2)cc1	42.5%
COCOc1cc2c(=O)c(C)c(C(=O)N[C@@H](Cc3ccccc3)C(O)C(=O)NCc3ccccc3)oc2cc1OC (some centres not stated)	99.2%
COc1ccccc1[C@H]1C(C(=O)c2ccc(Cl)cc2)C2(N[C@@H]1c1ccccc1)C(=O)Nc1ccc(Cl)cc12 (some centres not stated)	-25.1% (active)
CC(=O)Nc1ccc(-c2cn(-c3cccc(C(=O)Nc4ccc(Cl)c(C(F)(F)F)c4)c3)nn2)cn1	35%
NS(=O)(=O)c1ccc(NC(=O)CSc2ccc(-c3ccc(Cl)cc3)nn2)c(Br)c1	98%
